Rows were chosen to be rich in hits. Some 2% of all compounds tested hit in one or more screens of this group.
Jurkat NFkB inh: inhibitors of induced NF-kB luciferase reporter, primary screen, TCR NF-kB activation inhibitor project, cell-based, luminescence, uHTS. Jurkat, PMA/ionomycin-induced NF-kB luciferase reporter. inhibition, % at 4 µM. 0.53% of 330,000 active; in the data active means inhibition above about 50%
Gli-Sufu block: Gli-Sufu pathway antagonists, primary screen, luciferase luminescence, Sufu-KO-LIGHT cells, uHTS; Sufu-KO-LIGHT fibroblasts, Gli luciferase reporter luminescence; inhibition, % at 5 µM; 0.74% of 340,000 active; AID 588413, 2011;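 active means inhibition above about 55%, limit read from the data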;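 further: 0% = DMSO-treated cells and 100% = wells with medium but no cells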
697 NFkB inh: inhibitors of PMA/ionomycin-induced NF-kB reporter, 697 cells, primary screen, B-cell NF-kB inhibitor project, cell-based, luminescence, uHTS. inhibition, % at 4 µM. 697 B-cell NF-kB luciferase reporter, 16 h. 0.33% of 330,000 active; in the data active means inhibition above about 35%
GalR3 antagonist: GalR3 antagonists in HEK293 cells, primary screen, cell-based, fluorescence readout; Galanin receptor type 3 (Homo sapiens), O60755; HEK293 GalR3-CNG cAMP membrane potential fluorescence; galR3 body fused to GalR1 C-terminus; inhibition, % at 3 µM; 0.44% of 360,000 active;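 active means inhibition above the screen-wide average plus 3 SD, cut at about 13% in these data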;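 further: forskolin and galanin both at EC90 stimulate the cells; cAMP rise reported by CNG channel membrane potential dye signal; 0% = forskolin plus galanin with DMSO and 100% = forskolin alone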
NR2F2 inh: NR2F2 transcriptional activity inhibitors, primary screen, cell-based, luciferase reporter, HEK293T, luminescence | AID 686940, 2013 | COUP transcription factor 2 (Homo sapiens), P24468 | inhibition, % at 8.6 µM | 0.7% of 370,000 active | HEK293T NGFI-A luciferase reporter;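 active means inhibition above a per-plate cutoff, mean inhibition of test wells between control levels plus 3 SD, cut at about 38% in these data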;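 further: cells cotransfected with COUP-TFII expression vector driving the NGFI-A reporter; 0% = median of COUP-TF2 test wells and 100% = reporter-only cells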
Target sequence (P24468 whole entry, looked up): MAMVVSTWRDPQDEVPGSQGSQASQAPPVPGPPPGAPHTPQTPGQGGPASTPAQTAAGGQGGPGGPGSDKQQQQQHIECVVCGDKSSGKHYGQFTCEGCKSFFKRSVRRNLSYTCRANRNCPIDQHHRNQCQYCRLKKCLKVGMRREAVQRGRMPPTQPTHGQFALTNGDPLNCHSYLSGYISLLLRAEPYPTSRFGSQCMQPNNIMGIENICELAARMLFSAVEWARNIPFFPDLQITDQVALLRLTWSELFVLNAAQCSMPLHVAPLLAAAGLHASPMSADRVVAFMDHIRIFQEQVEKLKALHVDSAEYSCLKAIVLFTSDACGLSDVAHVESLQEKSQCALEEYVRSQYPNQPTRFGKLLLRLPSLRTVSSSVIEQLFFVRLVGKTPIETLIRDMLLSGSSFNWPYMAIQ
697 NFkB conf: PMA/ionomycin-induced NF-kB reporter inhibitors, 697 retest, confirmation, B-cell NF-kB inhibitor project, cell-based, luminescence, single concentration; shares compounds with 697 NFkB inh; 697 B-cell NF-kB luciferase, 16 h; inhibition, % at 4 µM; 35% of 2,000 active; AID 449746, 2010; in the data active means inhibition mostly above about 28%, no sharp cut-off; inactive means mostly below about 22%
* marks the source's active call; other numbers are inactive results; i = inactive; . = not tested or not shown.

SMILES | Jurkat NFkB inh | Gli-Sufu block | 697 NFkB inh | GalR3 antagonist | NR2F2 inh | 697 NFkB conf
CC(C)[C@@H]1C(=O)N[C@H](Cc2cn(S(=O)(=O)c3ccccc3)c3ccccc23)C(=O)N1C | . | . | . | . | -2 | .
COc1ccc(Cl)cc1NC(=O)CN(C)CC(=O)N1CC(=O)Nc2ccccc21 | -5 | -12 | 1 | 5 | 22 | .
Cc1cc(NC(=O)c2cc(-c3ccco3)on2)no1 | -2 | -2 | 37* | -8 | 16 | 18
CC(=O)NCCc1nc(-c2ccc(Cl)cc2)no1 | 0 | -16 | -2 | -3 | -8 | .
O=c1cc(N2CCN(c3cccc(Cl)c3)CC2)[nH]c(=O)n1C1CCCCC1 | 47 | 20 | 43* | -2 | -13 | 29
O=c1c(C=NCCCn2ccnc2)c(-c2ccccc2)[nH]n1-c1nc2ccccc2s1 | 10 | -17 | 34 | -6 | -53 | .
CC(C)C[C@@H]1COc2cc(Br)ccc2S(=O)(=O)N1Cc1cn(Cc2ccc(C(F)(F)F)cc2)nn1 | . | . | . | . | -11 | .
COc1cc(N2Cc3ccccc3C2)ccc1C=O | -41 | -52 | -250 | -11 | -34 | -209
CCOc1ccc2[nH]c3c(NCCO)ncnc3c2c1 | -14 | 3 | -18 | -10 | -23 | .
CCCCOCCCNC(=O)C[C@H]1C[C@@]2(C(=O)OC)C(=C[C@H](C3CCCC3)O[C@@H]2C)N(CCc2ccc(OC)c(OC)c2)C1=O | . | . | . | . | 1 | .
NC(=O)CC(NC(=O)Cc1ccc(Br)cc1)c1ccc(NC2CCCCCCC2)c([N+](=O)[O-])c1 (stereo not given) | . | -8 | . | -3 | -21 | .
O=C(NCCc1ccccc1)OCc1cn(Cc2ccc(C(F)(F)F)cc2)nn1 | . | . | . | . | -13 | .
COC(=O)[C@]12C[C@H](CC(=O)NCc3cccs3)C(=O)N(Cc3cccc4ccccc34)C1=C[C@H](C(C)(C)C)O[C@@H]2C | . | . | . | . | -6 | .
O=C(/C=C/Nc1ccc(Br)cc1F)c1ccco1 | -65 | -158 | -289 | -1 | -23 | -20
O=C(Nc1ccccc1Cl)N1CCN(c2ccc3nnc(-c4ccc(F)cc4)n3n2)CC1 | 18 | 4 | 36* | -5 | 11 | 17
O=C1c2cccn2CC2Cc3ccccc3N12 (stereo not given) | . | . | . | . | -46 | .
N#Cc1c(NC(=O)CSc2nc(N)cc(=O)[nH]2)sc2c1CCCCCC2 | 14 | 17 | -59 | 1 | 16 | .
CCN(CC)CCn1c(NCc2ccc(C)o2)nc2ccccc21 | 2 | 6 | 1 | -3 | -1 | .
CCOc1ccc(-c2nnc(SCC(=O)Nc3cc(C)on3)o2)cc1 | -17 | 14 | 35 | -3 | -2 | 41*
CN1C(=O)c2cccc3c(S(=O)(=O)Nc4ccccc4F)ccc1c23 | 4 | 14 | 37* | -9 | -53 | 34*
COc1ccccc1Cn1c(=O)c2ccccc2n2c(SCc3csc(C)n3)nnc12 | -11 | 2 | -1 | -1 | -2 | .
CCOc1ncccc1C(=O)Nc1cc(S(=O)(=O)N2CCCCC2)ccc1C | -5 | 4 | 2 | -4 | -19 | .
COc1cccc(C(=O)Nc2cccc3ccccc23)c1OC | -11 | -14 | -13 | -7 | -8 | .
CC(Oc1ccccc1)c1ccnc2nc(N3CCOCC3)nn12 (stereo not given) | -11 | -2 | 1 | -4 | 17 | .
O=C(O)CCSc1ncnc2sc(-c3ccccc3)cc12 | 22 | 46 | 81* | -2 | 23 | 62*
SMILES | Jurkat NFkB inh | Gli-Sufu block | 697 NFkB inh | GalR3 antagonist | NR2F2 inh | 697 NFkB conf
CCn1c(=O)c2cc(C(=O)NC(C)C)sc2c2ccccc21 | 4 | 17 | 37* | -5 | -52 | 28*
Cc1ccc(-c2csc3ncnc(Nc4ccc(C(=O)O)cc4)c23)cc1 | 10 | -4 | 36* | -6 | -4 | 16
O=C(NCC1COCCO1)C1CCN(S(=O)(=O)c2cccs2)CC1 (stereo not given) | . | . | . | . | 8 | .
S=C(Nc1cccnc1)Nc1cccc2cnccc12 | 26 | -3 | 5 | 2 | -12 | .
O=C(NC1CCCCC1)c1ccc(S(=O)(=O)NCc2ccco2)cc1 | -8 | 4 | -8 | -2 | 6 | .
COc1ccc(C)c2sc(N(CCCN(C)C)C(=O)c3ccc(S(=O)(=O)N4CCc5ccccc5C4)cc3)nc12 | . | 31 | . | -7 | -18 | .
CCCC(=O)Nc1nc2ccc(OCC)cc2s1 | -113 | -88 | -115 | 1 | -34 | .
O=C(N/N=C(\CC(=O)c1cccs1)C(F)(F)F)c1ccncc1 | 7 | -6 | -271 | -1 | -1 | -7
O=c1c2ccccc2oc2ccc(-c3ccc4cc[nH]c4c3)cc12 | -3 | -152 | -498 | . | . | i
CCC[C@H]1[C@@H](OC(=O)N2CCCC2)CC[C@@]23CCCN2C(=O)CCC[C@@H]13 | . | . | . | . | 19 | .
COC(=O)[C@H]1C[C@]2(C(C=C(C)C)S(=O)(=O)c3ccccc3)c3ccccc3N[C@H]2N1 (stereo not given in full) | . | . | . | . | 7 | .
CN(CC(=O)Nc1cccc(S(=O)(=O)NC2=NCCCCC2)c1)Cc1ccc(C(C)(C)C)cc1 | -6 | 23 | 10 | 0 | 4 | .
CCOc1ccc(/C=C/C(O)=C2/C(=O)N(C)C3(C)CC2c2ccccc2O3)cc1OC (stereo not given) | 35 | 9 | -17 | 0 | 3 | .
C[C@H]1[C@@H](OC(=O)NC2CCC2)CC[C@@]23CCCN2C(=O)CCC[C@@H]13 | . | . | . | . | -3 | .
COc1ccc(N2CC(C(=O)N/N=C/c3ccc([N+](=O)[O-])cc3)CC2=O)cc1 (stereo not given) | -9 | -6 | 7 | -5 | 3 | .
Cc1noc(C)c1COc1ccc(C(=O)OCC(=O)Nc2cccc(S(=O)(=O)N3CCOCC3)c2)cc1 | 5 | -4 | 39* | 2 | -13 | 0
COC(=O)c1ccccc1NC(=S)NC(=O)c1ccc2c(c1)OCO2 | 1 | -4 | 46* | 2 | 3 | 9
CCC(=O)Nc1nc(CC(=O)Nc2ccccc2OC)cs1 | -3 | 3 | 15 | -3 | -8 | .
CCCC[n+]1ccn(-c2nc3ccccc3nc2[N-]S(=O)(=O)c2ccc(Br)cc2)c1 | 10 | 11 | 37* | 1 | 12 | 16
Cc1ccc(C(=O)CSc2nnc(COc3ccccc3)o2)cc1 | 6 | 0 | 54* | 3 | 1 | 40*
S=C(Nc1ccccc1Br)OCCN1CCCC12CCC(c1ccccc1)CC2 (stereo not given) | . | . | . | . | 17 | .
Cc1ccc2oc(-c3ccc(C)c(NC(=O)Cc4cccs4)c3)nc2c1 | -61 | -12 | -46 | -3 | -10 | .

Screening data from PubChem BioAssay.
